Shown are actives, neighbours in structure and some others; about 4.7% of the full set was active somewhere.
D1 antag: human D1 dopamine receptor antagonism; P21728; HEK293 TREx D1 cells, calcium flux, dopamine EC80; active compounds read low; activity change, negative = inhibition, % at 10 µM; hit rate 3.2% among 360,000; in the data active means activity change below about -30%
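HEK293 T-REx cells expressing inducible, force-coupled D1 receptor; no-wash Ca dye, 30–90 min RT. Cmpd → 180 s read at 1 Hz → EC80 DA → 180 s read.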
D1 ag: activates the human D1 dopamine receptor. P21728. HEK293 T-REx D1 cells, calcium flux, agonist mode. activation, % at 2 µM. hit rate 1% among 360,000
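Tetracycline-induced HEK293 TREx D1 cells, force-coupled to calcium signalling, were dye-loaded with a no-wash calcium kit. Compound was pin-added after a 10 s baseline. Fluorescence was read kinetically at 1 cycle/s for 180 s, with calcium rises flagged as agonism.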
D1 PAM: human D1 dopamine receptor positive modulation; P21728; HEK293 TREx D1 cells, calcium flux, dopamine EC20 potentiation; potentiation, % at 10 µM; hit rate 0.036% among 360,000; in the data active means potentiation above about 30%
TRHR enhancer: allosterically enhances the human TRH receptor; hit rate 0.66% among 360,000; AID 493056; enhancement, % at 2 µM; TRHR cells, fluo-8 calcium fluorescence, EC20 TRH enhancement; P34981; in the data active means enhancement above about 30%
Target sequence (P34981 whole entry, looked up): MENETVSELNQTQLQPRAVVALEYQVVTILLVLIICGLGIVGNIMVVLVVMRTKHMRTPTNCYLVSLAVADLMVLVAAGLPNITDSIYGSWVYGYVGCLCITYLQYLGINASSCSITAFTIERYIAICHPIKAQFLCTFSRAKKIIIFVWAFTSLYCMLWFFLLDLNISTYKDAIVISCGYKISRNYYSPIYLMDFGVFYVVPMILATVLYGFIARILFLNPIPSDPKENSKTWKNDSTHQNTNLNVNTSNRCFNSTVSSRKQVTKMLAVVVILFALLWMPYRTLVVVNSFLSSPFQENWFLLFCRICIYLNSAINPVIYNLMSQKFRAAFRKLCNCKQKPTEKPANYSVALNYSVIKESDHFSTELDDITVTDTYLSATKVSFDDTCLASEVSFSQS
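Enhancer read-out: after compound pinning and an initial kinetic agonist-mode read, an EC20 of TRH (10 nM final) was injected and fluo-8 calcium signal (Ex 480/Em 530) followed at 1 s/cycle for 100 cycles in TRHR-expressing cells.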
TRHR agonist: TRH receptor (human) agonism; P34981; TRHR cells, calcium flux fluo-8, FDSS agonist mode; activation, % at 2 µM; hit rate 0.18% among 360,000
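Agonist-mode FDSS calcium read (Ex 480/Em 530, 1 s cycles) in 1536-well TRHR cells with fluo-8 dye, after 10-cycle baseline and 23 nL compound addition; TRH at EC20 (10 nM final) added afterwards for the enhancer phase.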
Of the large screens only hits and unclear results are named; the others gave an inactive call; ! = repeats disagree. Unless noted, no stated cut-off is given here; in the data, active means activation above about 30%; inactive means the rest.

CCCCOc1ccc(C(=O)N2CCN(CCc3ccncc3)CC2)cc1	none
Cc1cc(C)n2ncc(C(=O)NCCc3ccccc3)c2n1	D1 antag -33
O=C(CSc1nc2c(oc3ccccc32)c(=O)n1-c1ccccc1)Nc1ccccc1F	none
COc1ccc(/C=C/C(=O)c2ccccc2)cc1COc1ccccc1F	D1 ag 38
COc1ccccc1OCC(=O)Nc1ccc(S(=O)(=O)N(C)c2ccccc2)cc1	D1 antag -41
CCN(CCNCC(O)COc1ccccc1C(C)C)c1cccc(C)c1 (stereo unspecified)	D1 ag 56
COc1ccccc1C(=O)N1N=C(c2ccc(NS(C)(=O)=O)cc2)CC1c1cccs1 (stereo unspecified)	TRHR enhancer 34
COCCN(C(=O)C1CC(=O)N(Cc2ccc(C)cc2)C1)c1c(N)n(CC(C)C)c(=O)[nH]c1=O (stereo unspecified)	none
OCC1(Cc2ccccc2)CCN(Cc2cnc(-c3cccc4ccccc34)nc2)CC1	none
CN(C(=O)CC1C(=O)NCCN1Cc1ccoc1)C1CCOCC1 (stereo unspecified)	none
COc1ccc(-n2ncc(C(=O)Nc3ccc4c(c3)OCCO4)c2C2CCN(C(=O)OC(C)(C)C)CC2)cc1	none
CC(=O)C1=C(C)Nc2ncnn2C1c1cccc(OCc2ccccc2)c1 (stereo unspecified)	D1 antag -31
COc1cccc(-n2cnnc2SC(C)C(=O)NC2CCCC2)c1 (stereo unspecified)	none
CCOc1ccc(N(C(=O)c2ccc(Cl)cc2)S(=O)(=O)c2ccc3c(c2)n(C)c(=O)n3C)cc1	none
Cc1ccc(NC(=O)c2cnc(N3CCCCC3)c3ccccc23)c(C)c1	none
COc1cc(OC)c(NC2=C(c3ccc(C(F)(F)F)cc3)C(=O)c3ccccc32)cc1Cl	none
O=C(c1ccco1)N1N=C(C2CCCCC2)CC1(O)C(F)(F)F (stereo unspecified)	D1 antag -38
O=C(Nc1ccc(Cc2ccncc2)cc1)c1ccc(N2CCOCC2)c([N+](=O)[O-])c1	D1 antag -44.1
CCOc1ccc(NC(=O)NC(CC)Cn2nnc3ccccc3c2=O)cc1 (stereo unspecified)	none
COc1ccc(C(=O)c2cc3c(cc2[N+](=O)[O-])OCCO3)cc1	D1 antag -31.9
O=C(NCCN1CCOCC1)C(=O)NCC1CCCO1 (stereo unspecified)	TRHR enhancer 34.1
CC(=O)N1CC(C)Sc2ccc(S(=O)(=O)NCc3ccc(F)cc3)cc21 (stereo unspecified)	D1 antag -37.3
Cn1c2cc(C#N)sc2c2cnn(Cc3ccc(F)cc3)c(=O)c21	none
CN(c1cccc(NC(=O)CN(c2ccc(Cl)c(Cl)c2)S(=O)(=O)c2ccccc2)c1)S(C)(=O)=O	none
Brc1cccc(-c2nn(-c3ccccc3)c3c2cnc2cc4c(cc23)OCO4)c1	none
Cc1ccc(-c2ccc(CCC(=O)O)n2-c2ccc(C)c(Cl)c2)cc1	none
CCOC(=O)N1CCN(C(=O)c2cccc(NC(=O)c3ccco3)c2)CC1	D1 antag -63
COc1ccccc1NC(=O)CN1CCC(n2nnc3cc(F)ccc32)CC1	D1 antag -46.2
O=c1cc(-c2ccccc2Cl)oc2c(NS(=O)(=O)c3cc(Cl)cc(Cl)c3O)ccc(O)c12	D1 antag -52, D1 ag 82
CCc1ccccc1NC(=O)c1cc2sc(Cl)cc2n1CC	none
CC(C)CCN(Cc1ccco1)C(=O)c1cc2c(Cl)nc3ccccc3c2s1	none
CN(C)C(=O)Nc1ccccc1CC[N+](=O)[O-]	none
CCc1ccccc1OCC(=O)Nc1cccc(S(=O)(=O)N2CCCC2)c1	D1 antag -30.0
O=C(Nc1c(-c2ccccc2)nc2ccccn12)c1ccccc1	none
COc1nnc(-c2ccc(N3CCCCC3)c(NC(=O)c3ccc(Cl)cc3)c2)c2ccccc12	TRHR enhancer 39
O=C(Nc1ccc(Cl)cc1)Nc1nc(-c2ccccc2O)cs1	D1 antag -37.5
O=C(Nc1ccc(Cl)cc1)Nc1ccon1	none
Cc1ccc(C(=O)Nc2ccc(N3CCOCC3)cc2N2CCOCC2)cc1	D1 antag -69
O=C(O)C(C(=O)Oc1ccccc1)C(C(=O)O)C(=O)Oc1ccccc1 (stereo unspecified)	none
CC1CN(C(=O)N2CCC(C(=O)NCCCc3ccccc3)CC2)c2cc(Cl)ccc2O1 (stereo unspecified)	D1 antag -57
COc1cccc(-c2ccc3c(N)c(C(=O)c4ccc(Cl)cc4)sc3n2)c1	D1 ag 97.6
CCCCn1c(CN2CCN(C(=O)OCC)CC2)nc2c1c(=O)n(C)c(=O)n2C	none

Bioassay records from PubChem BioAssay.
